Assay results taken from PubChem BioAssay AID504900 (The Scripps Research Institute Molecular Screening Center, 2011).
Some of the results follow. Unmarked numbers belong to inactive results. Rule as the data show it: active = inhibition above about 32%; inactive = the rest.

Target: Mu-type opioid receptor (Homo sapiens) + Delta-type opioid receptor (Homo sapiens) (UniProt P35372+P41143)
Experiment: OPRM1-OPRD1 heterodimer inverse agonism – cell-based, luminescence, confirmation (AID 504900);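 also: 0% = cells with DMSO and 100% = wells lacking cells with DMSO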
Conditions: cells expressing OPRM1/OPRD1 heterodimer, at 9.3 µM, hits give high values

Sequence of Mu-type opioid receptor (Homo sapiens) + Delta-type opioid receptor (Homo sapiens) (P35372 whole entry, looked up): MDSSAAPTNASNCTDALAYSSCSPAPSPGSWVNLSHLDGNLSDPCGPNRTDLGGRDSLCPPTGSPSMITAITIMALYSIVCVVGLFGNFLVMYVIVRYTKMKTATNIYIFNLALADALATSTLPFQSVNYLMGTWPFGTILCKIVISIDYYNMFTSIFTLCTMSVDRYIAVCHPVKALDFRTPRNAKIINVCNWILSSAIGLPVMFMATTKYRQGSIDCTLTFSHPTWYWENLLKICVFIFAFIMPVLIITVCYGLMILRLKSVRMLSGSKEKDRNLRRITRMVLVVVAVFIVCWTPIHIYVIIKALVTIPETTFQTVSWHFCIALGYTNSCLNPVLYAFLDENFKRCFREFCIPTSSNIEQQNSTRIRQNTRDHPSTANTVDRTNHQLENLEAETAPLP
Sequence of Mu-type opioid receptor (Homo sapiens) + Delta-type opioid receptor (Homo sapiens) (P41143 whole entry, looked up): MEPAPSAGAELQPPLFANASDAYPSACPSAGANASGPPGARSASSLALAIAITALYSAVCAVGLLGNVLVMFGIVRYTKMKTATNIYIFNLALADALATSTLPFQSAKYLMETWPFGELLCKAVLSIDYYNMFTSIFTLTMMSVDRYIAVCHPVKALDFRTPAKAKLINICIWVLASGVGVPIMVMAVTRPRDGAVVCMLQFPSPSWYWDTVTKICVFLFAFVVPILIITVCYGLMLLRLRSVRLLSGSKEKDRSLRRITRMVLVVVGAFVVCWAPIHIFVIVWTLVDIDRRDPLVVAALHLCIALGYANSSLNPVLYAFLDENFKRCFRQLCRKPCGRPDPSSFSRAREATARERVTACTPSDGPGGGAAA

Row | SMILES | inhibition [%]
1 | CC1=CC(=Cc2sc3ccccc3[n+]2C)C=C(C)O1 | -2.66
2 | CCOC(=O)c1c(N)n(CCN2CCOCC2)c2nc3ccccc3nc12 | 3.09
